In the library only some 9.9% were active in any assay of this set; here they are far more common.
SW480 rereplic – induces DNA re-replication in SW480 colon adenocarcinoma cells | SW480 DNA re-replication, Hoechst DNA content imaging, 48 h | Potency, µM (top dose mostly 46.1 µM), inactives show top-dose re-replication activation, actives largely listed as activators | hit rate 1.8% among 340,000 | AID 624297; also: potency is read from the fitted curve at half-maximal effect; % of control where 0% means no effect; nearly all actives have a fitted effect of over 55% in size
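DNA re-replication was detected as more nuclei of elevated Hoechst intensity after 48 hr exposure to compound (23 nL pinned per well of 250 cells).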
MCF10A rerep – induces DNA re-replication in MCF 10a normal breast cells. MCF 10A DNA re-replication, Hoechst nuclear intensity, 48 h. Potency, µM (highest dose often 46.1 µM), for inactives: top-dose activity, positive = re-replication, usual class: activators. hit rate 2.9% among 350,000. AID 624296; also: potency is read from the fitted curve at half-maximal effect; % of control where 0% means no effect; nearly all actives have a fitted effect of over 50% in size
KB-V1 MDR tox – KB-V1 MDR subline cytotoxicity. hit rate 3.4% among 400,000. KB-V1 MDR cells viability, CellTiter-Glo, 72 h. Potency, µM (doses to about 46.1 µM), most hits filed as cytotoxic. AID 1347076; also: potency is read from the fitted curve at half-maximal effect; % is scaled to controls: 0 for no effect and ±100 for the full control effect; nearly all actives have a fitted effect of over 60% in size
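Cytotoxicity toward P-gp-expressing KB-V1 cells was determined as loss of CellTiter-Glo luminescence after 72 h at 37 degrees C. Compounds were tested in quantitative HTS format across a concentration range, with curves fitted to normalized data.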
KB-3-1 cytotox – KB-3-1 parental cell cytotoxicity; KB-3-1 viability, CellTiter-Glo ATP luminescence, 72 h; Potency, µM (doses to about 46.1 µM), most hits filed as cytotoxic; hit rate 1.4% among 400,000; AID 1347075; also: potency is read from the fitted curve at half-maximal effect; % is scaled to controls: 0 for no effect and ±100 for the full control effect; nearly all actives have a fitted effect of over 60% in size
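Cytotoxicity measured as CellTiter-Glo luminescence after 72 h at 37 C. Compound titrations were pinned onto drug-naive KB-3-1 parental adenocarcinoma cells grown in DMEM with 10% FBS, and normalized data fitted to concentration-response curves.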
IL1B secr inh – inflammasome signaling inhibition, IL-1 beta readout. THP-1 LPS/ATP IL-1B secretion, AlphaLISA, 16 h; hits give low values. activity change, % at 57.5 µM. hit rate 4.7% among 360,000; in the data active = activity change below about -50%; inconclusive = mostly about -30% to -49%; also: % is scaled to controls: 0 for no effect and ±100 for the full control effect
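THP-1 cells pretreated 1 hr with compounds (up to 57.5 uM final), then stimulated with LPS (250 ng/mL final) plus ATP (1.25 mM final); secreted IL-1B measured by AlphaLISA after 16 hr, decreased signal indicating inhibition.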
An asterisk follows results filed as active; i = inactive; ? = inconclusive; . = no result shown; [ ] = another dose, or the depositor's remark. Unless noted, calls follow the shape of the dose curve; as a rule, active = well fitted curve in the direction sought with a large enough effect; inconclusive = small, poorly fitted or top-dose-only effect, or another doubt; inactive = no such curve, though single readings can be large; an effect the other way counts as inactive or inconclusive.

SMILES	SW480 rereplic	MCF10A rerep	KB-V1 MDR tox	KB-3-1 cytotox	IL1B secr inh
CCc1ccc(CNC(=O)Cn2nc(-c3ccccc3)ccc2=O)cc1	4.9%	3.2%	i	i	-87.2*
COc1cc(NC(=O)C(CC(C)C)NS(=O)(=O)c2ccc3c(c2)oc(=O)n3C)c(C(=O)O)cc1OC (centres undefined)	.	.	i	i	.
Cc1cc(C)cc(NC(=O)Nc2ccccc2N2CCCCC2)c1	-13.9%	5.4%	i	i	-74.0*
CN(C)c1nc(NNC(=O)c2ccccc2)nc(N(C)C)n1	0.2%	-3.1%	8.2µM*	i	-6.9
COc1ccc(C(=O)C2CCCN(Cc3ccc4nonc4c3)C2)c(OC)c1 (centres undefined)	4.4%	0.9%	i	i	-68.6*
Cc1ccc(S(=O)(=O)Nc2ccc3c4c(cccc24)CC3)c(C)c1	?	?	20.6µM*	?	45.4
Cc1ccc(C(=O)Nc2cccnc2Oc2ccc(Cl)cc2)cc1	-5.5%	16.6%	i	i	-62.2*
CC1CCCN(CCCNC(=O)c2ccc3c(c2)N(Cc2ccccc2F)C(=O)c2ccccc2S3(=O)=O)C1 (centres undefined)	?	-1.8%	i	?	-64.7*
O=C(COc1ccccc1)OCC(=O)c1ccc(O)cc1O	?	4.7%	i	i	2.2
COc1cccc(-c2nnc3sc(CN4CCCCC4)cn23)c1	.	.	i	2.59µM*	.
COc1ccc(S(=O)(=O)N2c3ccccc3OCC2C(C)(C)C)cc1 (centres undefined)	1.3%	-3.6%	i	i	14.8
CC1CC(C)CN(S(=O)(=O)c2ccc3c(c2)CC(C)N3C(=O)C2CC2)C1 (centres undefined)	-21.5%	?	i	i	-5.1
C/C(=N/NC(N)=S)c1cc2ccc(O)cc2oc1=O	?	18.4µM*	i	i	10.0
C[C@@H]1[C@H](c2ccccc2)Oc2ccc(Cl)cc2S(=O)(=O)N1CC1CCCN1C(=O)OC(C)(C)C (some centres undefined)	-2.9%	9.8%	i	?	8.5
COc1ccccc1NC(=O)c1oc2ccccc2c1NC(=O)Cc1cccs1	.	.	i	i	.
COc1ccccc1-c1ccc2c(c1)C(C)(Cc1cc(Cl)ccc1C(F)(F)F)C(=O)N2 (centres undefined)	.	.	20.6µM*	?	-17.9
CCN(CC)CCn1c2c(c(SCC(=O)Nc3cc(C)cc(C)c3)nc1=O)CCC2	?	-28.3%	i	i	-3.9
C=CCc1c(C)nc(-c2ccccc2)nc1Nc1ccccc1O	6.4%	23.1µM*	i	i	-28.4
CCOc1cc(CNc2ccc3c(c2)OCCO3)cc(Br)c1OCC(N)=O	4.1%	1.6%	i	i	11.2
COc1cccc(C(=O)NNC(=O)C(=O)Nc2cccc(Cl)c2C)c1	23.1µM*	7.7%	i	i	-29.6
CC(N=Cc1cccc(O)c1O)c1ccccc1 (centres undefined)	8.2µM*	?	i	i	-27.3
O=C1OCC2=C1C(c1ccc(F)cc1)Sc1ccccc1N2 (centres undefined)	-6.2%	15.1%	?	i	18.2
CS(=O)(=O)N1CCc2cc(-c3csc(NC(=O)C(c4ccccc4)c4ccccc4)n3)ccc21	-0.5%	16.1%	?	i	15.9
CCn1c2ccc(C)cc2c2nnc(SCCN3CCCCC3)nc21	1.3%	4.8%	i	i	-66.4*
CC(C)(C)c1ccc(CC(=O)N2CCC2(C)C(=O)NCc2ccc(Cl)cc2)cc1 (centres undefined)	.	.	20.6µM*	?	-4.6
SMILES	SW480 rereplic	MCF10A rerep	KB-V1 MDR tox	KB-3-1 cytotox	IL1B secr inh
COc1ccc(S(=O)(=O)N2CCc3ccccc32)cc1OC	10.6%	9.1%	i	?	?
CC(=O)NC12CC3CC(C1)CC(C(=O)Nc1ccc(C)c(S(=O)(=O)N4CCCCCC4)c1)(C3)C2	2.3%	4.6%	20.6µM*	?	6.6
COc1cc(/C=N/NC(=O)c2cc(-c3cccn3C)n[nH]2)cc(OC)c1OC	15.9%	29.0%	i	?	-85.3*
CCN(CC(=O)Nc1c(F)cccc1F)C(=O)c1ccc(N2C(=O)c3ccccc3C2=O)cc1	1.4%	13.1%	i	i	24.4
COc1ccc(S(=O)(=O)N2CCC[C@H]2C(=O)N2CCC[C@H]2C(=O)NCc2ccccc2)cc1C	.	.	i	i	0.0
COc1ccc(CCN(C)C(=O)C(CCSC)NC(=O)c2ccco2)cc1OC (centres undefined)	-20.7%	?	?	i	-29.3
Cc1ccc(C(=O)CSc2nsc(C)c2C#N)cc1	-2.0%	-1.5%	i	i	-13.7
c1ccc(SC23CCCCN(CCC2)[C@]32CO2)cc1 (some centres undefined)	.	.	i	i	-14.0
CCCCN(c1ccccc1)S(=O)(=O)c1cccc(C(=O)Nc2c(C)n(C)n(-c3ccccc3)c2=O)c1	-6.3%	?	2.59µM*	25.9µM*	-0.2
Cc1ccc(S(=O)(=O)N/N=C2/CC(c3ccccc3)Oc3ccccc32)cc1[N+](=O)[O-] (centres undefined)	17.2%	?	i	i	51.2
Cc1cc(S(=O)(=O)NC2CCCCC2)ccc1OCC(=O)NCc1ccccn1	27.9%	18.7%	18.4µM*	i	-10.8
CCOC(=O)Cc1csc(NC(=O)CCCCCN2C(=O)c3ccccc3C2=O)n1	?	?	?	i	-55.6*
COc1ccc(CNCCC2(Cc3ccccc3)CC(C)N(C)CC2C)cc1OC (centres undefined)	-9.0%	?	i	i	-61.5*
CC(C)Cc1cc(C(=O)N2N=C(C(F)F)CC2(O)C(F)F)c2ccccc2n1 (centres undefined)	-0.3%	?	i	i	-0.6
COc1cc(CNc2ccc(C)c(C)c2)cc(OC)c1OC	8.2µM*	16.4µM*	?	i	25.3
CCN1C(=NCc2cccc(Cl)c2)N[C@@H](c2cccc(F)c2)C(C(=O)OC)=C1C	?	-13.1%	i	i	-69.7*
Cc1cccc(SC2CCN(C(=O)C3CCC(=O)N(C4CC4)C3)CC2)c1 (centres undefined)	-8.0%	11.8%	i	i	-5.2
Cc1ccc(C)c(C(C)NC(=O)CC#N)c1 (centres undefined)	2.2%	0.1%	i	i	25.7
CNC(=O)CSCc1cnn(-c2ccccc2)c1-n1cccc1	-5.4%	2.7%	16.4µM*	i	-9.0
COc1ccc(-n2c(CC3C(=O)Nc4ccc(C)cc43)nc3ccccc3c2=O)cc1 (centres undefined)	.	.	i	i	.
O=C(COc1ccc(/C=N/NC(=O)C(=O)N2CCCCCC2)cc1)Nc1ccccc1Cl	1.7%	?	18.4µM*	i	-5.5
O=[N+]([O-])c1ccc(NCc2ccccc2N2CCC(CO)CC2)nc1	-13.2%	1.8%	i	i	-5.9

Bioassay records as filed in PubChem.
